{
  "source": "PubChem BioAssay (NCATS)",
  "key": {"[1]": {"target": "Ubiquitin carboxyl-terminal hydrolase 1 (Homo sapiens) (UniProt O94782)", "sequence (O94782 whole entry, looked up)": "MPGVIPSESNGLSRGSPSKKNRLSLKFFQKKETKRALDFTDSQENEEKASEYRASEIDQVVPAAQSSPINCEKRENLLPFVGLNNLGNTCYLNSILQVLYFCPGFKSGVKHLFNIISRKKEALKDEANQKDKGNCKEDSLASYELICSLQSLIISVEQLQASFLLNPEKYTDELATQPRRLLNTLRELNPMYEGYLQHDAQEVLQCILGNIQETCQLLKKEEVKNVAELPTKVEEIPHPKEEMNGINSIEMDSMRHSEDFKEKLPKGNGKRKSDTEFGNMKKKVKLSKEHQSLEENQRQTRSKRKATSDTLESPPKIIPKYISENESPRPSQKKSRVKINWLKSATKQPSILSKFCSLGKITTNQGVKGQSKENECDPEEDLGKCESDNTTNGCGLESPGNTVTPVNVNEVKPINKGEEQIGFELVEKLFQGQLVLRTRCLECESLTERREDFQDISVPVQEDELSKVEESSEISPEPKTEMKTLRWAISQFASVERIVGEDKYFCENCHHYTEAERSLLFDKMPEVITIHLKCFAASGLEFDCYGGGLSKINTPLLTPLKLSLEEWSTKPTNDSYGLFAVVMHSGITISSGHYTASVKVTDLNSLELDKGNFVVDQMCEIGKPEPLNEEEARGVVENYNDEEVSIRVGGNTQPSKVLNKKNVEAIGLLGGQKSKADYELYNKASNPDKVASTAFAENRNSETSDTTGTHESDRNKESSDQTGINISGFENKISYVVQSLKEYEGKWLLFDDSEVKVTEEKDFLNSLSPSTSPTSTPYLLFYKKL", "assay": "Inhibitors of USP1/UAF1: Pilot qHTS (AID 504865);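 note: rhodamine fluorescence freed from ubiquitin-rhodamine substrate followed over time; top concentration of the series differs between compounds; nearly all actives have a fitted effect of over 35% in size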", "details": "purified USP1/UAF1, Ub-rhodamine cleavage fluorescence; series mostly up to 114 µM", "procedure,_shortened": "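Enzyme-free wells gave the negative control, while test wells held 1nM USP1/UAF1 preincubated with compound for 15 min at room temperature. Ub-Rho at 150nM final started the reaction, and fluorescence at 480/540 nm was recorded kinetically.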"}, "[2]": {"target": "DNA dC->dU-editing enzyme APOBEC-3G (Homo sapiens) (UniProt Q9HC16)", "sequence (Q9HC16 whole entry, looked up)": "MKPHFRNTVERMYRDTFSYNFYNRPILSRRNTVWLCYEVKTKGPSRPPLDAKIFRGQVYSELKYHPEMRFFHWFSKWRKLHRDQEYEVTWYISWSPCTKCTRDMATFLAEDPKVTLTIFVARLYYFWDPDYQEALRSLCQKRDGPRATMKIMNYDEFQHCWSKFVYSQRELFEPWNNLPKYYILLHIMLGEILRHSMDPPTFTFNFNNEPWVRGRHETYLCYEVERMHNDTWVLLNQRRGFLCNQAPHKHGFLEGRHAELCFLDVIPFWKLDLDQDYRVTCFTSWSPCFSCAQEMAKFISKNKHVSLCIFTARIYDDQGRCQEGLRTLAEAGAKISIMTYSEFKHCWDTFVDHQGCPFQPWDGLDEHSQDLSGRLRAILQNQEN", "assay": "qHTS for inhibitors of Vif-A3G interactions: Validation (AID 588379)", "details": "Vif-A3G protein interaction assay; series mostly up to 46.1 µM", "procedure,_shortened": "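Yellow fluorescence (Ex 488, Em 500-530) of Vif-coexpressing HeLa A3G-eYFP cells, scanned by Acumen cytometer, reports blocked A3G degradation. Cells plated at 700/well overnight at 37 deg C before compound addition, then a further overnight compound incubation at 37 deg C.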"}, "[3]": {"target": "Estrogen receptor (Homo sapiens) (UniProt P03372)", "sequence (P03372 whole entry, looked up)": "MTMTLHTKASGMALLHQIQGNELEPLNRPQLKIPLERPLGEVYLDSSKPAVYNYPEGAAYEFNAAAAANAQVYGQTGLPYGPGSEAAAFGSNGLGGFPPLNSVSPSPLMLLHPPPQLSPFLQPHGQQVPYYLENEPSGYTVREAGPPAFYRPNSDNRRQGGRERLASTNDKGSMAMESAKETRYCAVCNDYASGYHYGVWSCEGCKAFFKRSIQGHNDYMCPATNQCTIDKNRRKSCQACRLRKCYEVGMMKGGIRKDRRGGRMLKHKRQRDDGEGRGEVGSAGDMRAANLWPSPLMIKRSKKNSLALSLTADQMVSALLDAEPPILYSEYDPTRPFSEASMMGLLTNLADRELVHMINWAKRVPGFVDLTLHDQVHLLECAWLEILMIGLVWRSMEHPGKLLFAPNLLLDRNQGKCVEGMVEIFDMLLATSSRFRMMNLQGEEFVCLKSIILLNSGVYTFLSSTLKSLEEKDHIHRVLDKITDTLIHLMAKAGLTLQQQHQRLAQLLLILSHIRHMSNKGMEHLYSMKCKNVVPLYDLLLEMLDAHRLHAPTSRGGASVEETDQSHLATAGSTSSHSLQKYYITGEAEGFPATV", "assay": "qHTS assay for small molecule agonists of estrogen receptor alpha signaling (AID 588514; calls by dose curve; note: nearly all actives have a fitted effect of over 70% in size)", "details": "ER-alpha-UAS-bla HEK293, beta-lactamase ratio, 18 h, percent of full estradiol response, vehicle zero; series mostly up to 76.8 µM", "procedure,_shortened": "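Efficacy is expressed against 20 nM 17-beta-estradiol (100%) and DMSO basal (0%); EC50 from Hill equation. Assay: beta-lactamase reporter in ER-alpha-UAS-bla HEK 293 cells, 18 h compound incubation, CCF4 detection.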"}},
  "note": "Results filed as inconclusive are left out. Where a call stands in place of a potency, no number is given. Activity calls are given as the source filed them. Unless noted, calls come from the whole dose curve; as a rule, active = well fitted inhibition curve with a large enough effect; inconclusive = small, poorly fitted or top-dose-only effect; inactive = flat fitted curve, though single readings scatter.",
  "data": [
    {"smiles": "CCC(=O)Nc1ccc(O)cc1", "values": [
      {"measurement": "Potency", "setting": "[1]", "value": "inactive"}
    ]},
    {"smiles": "CC(=O)Nc1ccc(/C=N/NC(N)=S)cc1", "values": [
      {"measurement": "Potency", "setting": "[1]", "value": "inactive"}
    ]},
    {"smiles": "CC(=O)Oc1ccc(C2(c3ccc(OC(C)=O)cc3)C(=O)Nc3ccccc32)cc1", "values": [
      {"measurement": "Potency", "setting": "[1]", "value": "inactive"}
    ]},
    {"smiles": "OC[C@H]1O[C@@H](O[C@@H]2[C@@H](CO)O[C@](O)(CO)[C@H]2O)[C@H](O)[C@@H](O)[C@H]1O", "values": [
      {"measurement": "Potency", "setting": "[1]", "value": "inactive"},
      {"measurement": "outcome", "setting": "[2]", "value": "inactive"}
    ]},
    {"smiles": "O=C(O)COc1nn(Cc2ccccc2)c2ccccc12", "values": [
      {"measurement": "Potency", "setting": "[1]", "value": "inactive"}
    ]},
    {"smiles": "Cc1c(Cl)cccc1Nc1ccccc1C(=O)O", "values": [
      {"measurement": "Potency", "setting": "[1]", "value": "inactive"}
    ]},
    {"smiles": "NC(=O)N/N=C/c1ccc([N+](=O)[O-])o1", "values": [
      {"measurement": "Potency", "setting": "[1]", "value": "inactive"},
      {"measurement": "outcome", "setting": "[3]", "value": "inactive"}
    ]}
  ]
}
